Test results reported in PubChem BioAssay (Tox21).
Inconclusive results are not listed. Active and inactive are the calls of the source. Unless noted, the call rests on the fitted dose curve; in most records, active means well fitted curve in the direction sought with a large enough effect in the repeat runs; inconclusive means weak or mixed curves; inactive means no such curve, though single readings can be large; an effect the other way counts as inactive or inconclusive.

Legend:
[1] = qHTS assay to identify small molecule antagonists of the estrogen receptor alpha (ER-alpha) signaling pathway using the BG1 cell line in the presence of 0.1 nM 17-beta-estradiol - cell viability counter screen (AID 1259241); further: nearly all actives have a fitted effect of over 40% in size
In short: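 Measures cytotoxicity alongside the ER-alpha antagonist readout: VM7Luc4E2 cells, charcoal-stripped serum, 0.1 nM 17beta-estradiol final, 22 hr compound incubation at 37C, CellTiter-Fluor fluorescence.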

[2] = qHTS assay to identify small molecule antagonists of the androgen receptor (AR) signaling pathway using the MDA cell line in the presence of 0.5 nM R1881 - cell viability counter screen (AID 1259242); further: nearly all actives have a fitted effect of over 45% in size
In short: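 Fluorescence from CellTiter-Fluor, which reports protease activity of live cells, was read 30 min after reagent addition to MDA-kb2 cells that had been incubated 16 hr with compound and 0.5 nM R1881.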

[3] = target: Estrogen receptor (Homo sapiens) (UniProt P03372); assay: qHTS assay to identify small molecule antagonists of the estrogen receptor alpha (ER-alpha) signaling pathway using the BG1 cell line in the presence of 0.1 nM 17-beta-estradiol (AID 1259244); further: nearly all actives have a fitted effect of over 50% in size
In short: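 Quantitative high-throughput screen in VM7Luc4E2 cells: compound plus 0.1 nM E2 (final), 22 h, 37C, 5% CO2; ONE-Glo added, 30 min room temperature, luminescence measured.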

[4] = qHTS assay to identify small molecule HDAC inhibitors (AID 1259364); further: nearly all actives have a fitted effect of over 45% in size; further: potency means the concentration at half of the fitted maximal effect
In short: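 Endogenous HDAC class I/II activity was measured in wild-type HCT-116 cells by HDAC-Glo luminescence after 2 h compound treatment.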

[5] = qHTS assay to identify small molecule HDAC inhibitors - cell viability counter screen (AID 1259365); further: series mostly up to about 92 µM; nearly all actives have a fitted effect of over 50% in size
In short: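 Following a 2hr exposure of overnight-plated wild-type HCT-116 cells to DMSO-delivered compounds, CellTiter-Glo was added and luminescence recorded after 30min at room temperature.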

[6] = qHTS assay to identify small molecule agonists of the sonic hedgehog signaling (Shh) pathway - cell viability counter screen (AID 1259366); further: nearly all actives have a fitted effect of over 50% in size
In short: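 After a 4hr attachment at 37C, NIH/3T3 cells bearing an integrated Gli1-driven luciferase reporter were dosed with compounds. Treatment lasted 24hr, with the final hour including CellTiter-Fluor for a fluorescence viability measurement.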

[7] = qHTS assay to identify small molecule antagonists of the sonic hedgehog signaling (Shh) pathway - cell viability counter screen (AID 1259367); further: nearly all actives have a fitted effect of over 55% in size
In short: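 Cells: 3T3 Gli1-Luc, 2,000/well, 4 hr pre-incubation. Compounds in DMSO, then conditioned medium. Incubation 24 hr, 37C, 5% CO2. CellTiter-Fluor at 23 hr, 1 hr, fluorescence.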

[8] = qHTS assay to identify small molecule agonists of the sonic hedgehog signaling (Shh) pathway (AID 1259368; calls by dose curve;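 further: NIH/3T3-derived 3T3Gli1-Luc cells carrying a stable Gli1-driven firefly luciferase reporter; series mostly up to about 92 µM; nearly all actives have a fitted effect of over 15% in size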)
In short: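 Luminescent signal was taken as a measure of Gli1-controlled luciferase expression in stably transfected NIH/3T3-derived cells that had been treated for 24 hr with compounds delivered in DMSO.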

[9] = qHTS assay to identify small molecule antagonists of the sonic hedgehog signaling (Shh) pathway (AID 1259369; calls by dose curve; further: nearly all actives have a fitted effect of over 45% in size; further: potency means the concentration at half of the fitted maximal effect)
In short: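 Screening used 3T3Gli1-Luc cells at 2,000 per well, compounds delivered in DMSO, and conditioned medium as agonist stimulus; plates incubated 24hr at 37 C and 5% CO2 before a 30min luciferase step.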

[10] = target: Estrogen receptor beta (Homo sapiens) (UniProt Q92731); assay: qHTS assay to identify small molecule agonists of the estrogen receptor beta (ER-beta) signaling pathway (AID 1259377; active means well fitted activation curve with a large enough effect in the signal ratio in the repeat runs, not every such curve was filed as active; the % refers to the signal ratio)
In short: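 In HEK293T cells bearing a UAS-beta-lactamase reporter under ER-beta control, DMSO-delivered compounds were incubated for 16 hr at 37C. Activity was detected as fluorescence 2 hours after LiveBLAzer B/G FRET substrate addition.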

[11] = target: Estrogen receptor beta (Homo sapiens) (UniProt Q92731); assay: qHTS assay to identify small molecule antagonists of the estrogen receptor beta (ER-beta) signaling pathway (AID 1259378; active means well fitted inhibition curve with a large enough effect in the signal ratio in the repeat runs, not every such curve was filed as active; the % refers to the signal ratio)
In short: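 Antagonist mode: compounds added to beta-lactamase reporter HEK293T ER-beta-UAS cells stimulated with E2 (1nM final), 16 hr at 37C. LiveBLAzer B/G FRET substrate, 2 hours room temperature, fluorescence read-out.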

[12] = qHTS assay to identify small molecule agonists of the androgen receptor (AR) signaling pathway in the presence of an antagonist - cell viability counter screen (AID 1259379);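 further: MDA-kb2 human breast cancer cells carrying an MMTV luciferase reporter; series mostly up to about 92 µM; nearly all actives have a fitted effect of over 25% in size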
In short: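 In MDA-kb2 cells (human breast carcinoma, MMTV-luciferase), compounds at 15 concentrations plus 3.0uM nilutamide; 16 hr, 37C, 0% CO2; CellTiter-Fluor fluorescence read for viability.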

[13] = qHTS assay to identify small molecule antagonists of the estrogen receptor beta (ER-beta) signaling pathway - cell viability counter screen (AID 1259382);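 further: HEK293T cells carrying ER-beta-UAS-bla reporter stimulated with estradiol; series mostly up to about 92 µM; nearly all actives have a fitted effect of over 55% in size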
In short: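 Tox21 10K library tested in qHTS format on ER-beta-bla HEK293T cells stimulated with 1nM E2; 16 hr treatment at 37C. Same-well CellTiter-Glo luminescence served as the cell viability measure.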

[14] = target: Estrogen receptor (Homo sapiens) (UniProt P03372); assay: qHTS assay to identify small molecule agonists of the estrogen receptor alpha (ER-alpha) signaling pathway in the presence of an antagonist (AID 1259383; calls by dose curve; further: top concentration of the series differs between compounds; nearly all actives have a fitted effect of over 15% in size)
In short: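 In VM7Luc4E2 cells, 4,000 per well, compounds at 15 concentrations were co-incubated 22hr at 37C with 10.0nM final ICI-182,780. Luminescence from the stably transfected 4×ERE-luciferase reporter was recorded 30min after ONE-Glo addition.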

[15] = qHTS assay to identify small molecule agonists or antagonists of the thyroid stimulating hormone receptor (TSHR) signaling pathway - wild type cell line counter screen (AID 1259384; calls by dose curve)
In short: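 Counter screen in untransfected Hek293: compounds (15-point titration, triplicate) plus phosphodiesterase inhibitor Ro20-1724 added after 18 h plating; 30 min RT. Intracellular cAMP via competitive d2/cryptate immunoassay, 1 h incubation.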

[16] = qHTS assay to identify small molecule phospholipidosis (PLD) inducers (AID 1259344; active means well fitted curve in the direction sought with a large enough effect; an effect the other way counts as inactive or inconclusive)
In short: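 Phospholipidosis is scored by imaging LipidTOX-stained pits in HepG2 cells exposed to compound for 24 h at 37 C; pit counts and integrated intensities per well and per cell serve as outputs.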

[17] = qHTS assay to identify small molecule agonists of the estrogen receptor beta (ER-beta) signaling pathway - cell viability counter screen (AID 1259380); further: nearly all actives have a fitted effect of over 30% in size; further: potency means the concentration at half of the fitted maximal effect
In short: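 Viability of ER-beta-UAS-bla HEK293T cells was determined by CellTiter-Glo luminescence following 16 hr treatment with test compounds at 37C.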

[18] = target: Androgen receptor (Homo sapiens) (UniProt P10275); assay: qHTS assay to identify small molecule agonists of the androgen receptor (AR) signaling pathway in the presence of an antagonist (AID 1259381; calls by dose curve; further: potency means the concentration at half of the fitted maximal effect; nearly all actives have a fitted effect of over 15% in size)
In short: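 Here, 15-concentration compound series were pin-transferred onto MDA-kb2 MMTV-luciferase cells already dosed with nilutamide (3.0uM final). After 16hr at 37C, ONE-Glo was added and luminescence read 30min later at room temperature.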

[19] = target: Thyrotropin receptor (Homo sapiens) (UniProt P16473); assay: qHTS assay to identify small molecule antagonists of the thyroid stimulating hormone receptor (TSHR) signaling pathway (AID 1259385; calls by dose curve; further: nearly all actives have a fitted effect of over 20% in size)
In short: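 Antagonist mode: compound-treated TSHR-expressing HEK293 cells were stimulated with 1.5 ng/mL TSH (final) in presence of Ro20-1724 for 30 min at RT. HTRF cAMP detection after 1 h; each compound tested at 15 concentrations, triplicate.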

Measured: Potency

Chain of Estrogen receptor (Homo sapiens) (P03372 whole entry, looked up): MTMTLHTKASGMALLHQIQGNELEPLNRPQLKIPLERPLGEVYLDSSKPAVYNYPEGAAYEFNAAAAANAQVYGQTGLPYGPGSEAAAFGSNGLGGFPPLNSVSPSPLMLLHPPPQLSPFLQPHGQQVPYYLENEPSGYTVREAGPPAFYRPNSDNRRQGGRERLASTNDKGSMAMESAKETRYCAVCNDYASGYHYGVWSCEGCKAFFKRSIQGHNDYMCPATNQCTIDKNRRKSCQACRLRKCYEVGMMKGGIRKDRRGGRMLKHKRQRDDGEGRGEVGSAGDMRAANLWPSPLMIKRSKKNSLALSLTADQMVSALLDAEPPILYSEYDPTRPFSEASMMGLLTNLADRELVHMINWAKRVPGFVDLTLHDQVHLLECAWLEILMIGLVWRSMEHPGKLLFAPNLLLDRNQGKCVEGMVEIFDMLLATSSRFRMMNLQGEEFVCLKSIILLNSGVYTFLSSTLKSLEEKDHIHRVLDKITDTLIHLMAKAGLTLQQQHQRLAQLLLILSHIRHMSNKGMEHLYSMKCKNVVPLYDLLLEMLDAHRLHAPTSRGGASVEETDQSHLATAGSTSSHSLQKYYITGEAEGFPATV
Chain of Estrogen receptor beta (Homo sapiens) (Q92731 whole entry, looked up): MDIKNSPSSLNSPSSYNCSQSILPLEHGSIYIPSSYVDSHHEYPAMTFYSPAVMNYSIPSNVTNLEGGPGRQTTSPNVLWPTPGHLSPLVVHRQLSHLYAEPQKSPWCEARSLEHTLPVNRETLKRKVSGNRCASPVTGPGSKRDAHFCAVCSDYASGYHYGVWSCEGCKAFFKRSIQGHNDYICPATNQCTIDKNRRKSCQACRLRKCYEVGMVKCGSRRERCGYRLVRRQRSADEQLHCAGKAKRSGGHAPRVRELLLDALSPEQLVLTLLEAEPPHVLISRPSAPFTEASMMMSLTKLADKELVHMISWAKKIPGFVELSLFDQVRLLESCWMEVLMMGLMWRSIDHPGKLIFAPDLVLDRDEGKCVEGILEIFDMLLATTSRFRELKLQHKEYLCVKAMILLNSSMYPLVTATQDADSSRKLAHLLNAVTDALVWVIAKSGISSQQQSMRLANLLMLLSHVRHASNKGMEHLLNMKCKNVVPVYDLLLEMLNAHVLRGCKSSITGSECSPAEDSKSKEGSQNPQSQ
Chain of Thyrotropin receptor (Homo sapiens) (P16473 whole entry, looked up): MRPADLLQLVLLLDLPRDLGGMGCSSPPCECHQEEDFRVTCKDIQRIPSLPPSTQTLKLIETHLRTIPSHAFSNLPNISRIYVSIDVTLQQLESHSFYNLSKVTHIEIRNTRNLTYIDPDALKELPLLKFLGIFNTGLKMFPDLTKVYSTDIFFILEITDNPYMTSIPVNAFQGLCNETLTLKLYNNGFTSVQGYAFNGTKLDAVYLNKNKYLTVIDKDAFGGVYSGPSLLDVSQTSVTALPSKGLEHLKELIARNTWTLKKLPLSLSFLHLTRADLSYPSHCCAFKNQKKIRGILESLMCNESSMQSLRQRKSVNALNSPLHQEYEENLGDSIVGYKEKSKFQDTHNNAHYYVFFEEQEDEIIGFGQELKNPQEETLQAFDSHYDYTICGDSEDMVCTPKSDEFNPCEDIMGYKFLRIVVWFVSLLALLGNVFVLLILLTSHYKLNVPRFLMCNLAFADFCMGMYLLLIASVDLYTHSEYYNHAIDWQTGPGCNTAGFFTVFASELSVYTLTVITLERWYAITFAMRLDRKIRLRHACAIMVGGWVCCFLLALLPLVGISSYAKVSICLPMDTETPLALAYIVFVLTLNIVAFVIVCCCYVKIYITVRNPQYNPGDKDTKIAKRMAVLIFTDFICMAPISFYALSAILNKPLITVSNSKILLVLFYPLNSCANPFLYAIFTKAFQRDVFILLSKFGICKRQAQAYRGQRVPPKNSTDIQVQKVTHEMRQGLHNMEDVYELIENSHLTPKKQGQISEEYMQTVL
Chain of Androgen receptor (Homo sapiens) (P10275 whole entry, looked up): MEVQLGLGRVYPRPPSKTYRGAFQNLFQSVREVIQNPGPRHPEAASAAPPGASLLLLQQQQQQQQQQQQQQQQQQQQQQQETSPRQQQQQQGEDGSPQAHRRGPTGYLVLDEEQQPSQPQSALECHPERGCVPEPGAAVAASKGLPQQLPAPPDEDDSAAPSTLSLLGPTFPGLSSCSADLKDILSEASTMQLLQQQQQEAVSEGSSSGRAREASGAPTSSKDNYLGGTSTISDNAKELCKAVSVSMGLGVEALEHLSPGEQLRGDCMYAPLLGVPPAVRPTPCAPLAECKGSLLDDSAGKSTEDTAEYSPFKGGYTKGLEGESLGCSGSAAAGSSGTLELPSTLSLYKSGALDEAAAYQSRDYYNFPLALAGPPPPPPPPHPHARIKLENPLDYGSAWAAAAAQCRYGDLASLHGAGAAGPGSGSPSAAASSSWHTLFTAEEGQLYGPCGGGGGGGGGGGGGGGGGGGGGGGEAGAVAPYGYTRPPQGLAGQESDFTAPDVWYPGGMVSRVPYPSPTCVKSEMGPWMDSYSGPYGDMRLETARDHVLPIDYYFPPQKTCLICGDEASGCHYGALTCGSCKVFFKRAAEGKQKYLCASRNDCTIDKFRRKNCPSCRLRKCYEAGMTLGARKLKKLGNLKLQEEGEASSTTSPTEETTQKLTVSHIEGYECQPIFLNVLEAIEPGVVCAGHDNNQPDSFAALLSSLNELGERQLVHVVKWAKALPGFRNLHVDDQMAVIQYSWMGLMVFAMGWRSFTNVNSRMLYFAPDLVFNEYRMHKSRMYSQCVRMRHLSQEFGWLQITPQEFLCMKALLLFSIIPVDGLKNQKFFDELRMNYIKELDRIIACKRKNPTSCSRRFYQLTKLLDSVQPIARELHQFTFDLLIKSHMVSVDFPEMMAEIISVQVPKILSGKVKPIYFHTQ

Cc1ccc(C(C)c2ccc(C)c(C)c2)cc1C
inactive: [1] | [2] | [3] | [4] | [5] | [6] | [7] | [8] | [9] | [10] | [11] | [12] | [13] | [14] | [15]

Nc1ccc(C(=O)Nc2ccccc2N)cc1
active: [4] 2.98 µM | [17] 0.841 µM | [18] 5.96 µM
inactive: [1] | [2] | [3] | [16] | [5] | [6] | [7] | [8] | [9] | [12] | [14] | [15] | [19]

CCCCCc1ccc(N)cc1
inactive: [1] | [2] | [3] | [4] | [5] | [6] | [7] | [8] | [9] | [10] | [11] | [12] | [13] | [15] | [19]

COC(=O)C(C)=O
inactive: [1] | [2] | [3] | [4] | [5] | [6] | [7] | [8] | [9] | [10] | [11] | [12] | [17] | [13] | [15]

CC[C@@H]1C[C@H](N(Cc2cc(C(F)(F)F)cc(C(F)(F)F)c2)C(C)=O)c2cc(C(F)(F)F)ccc2N1C(=O)OC(C)C
inactive: [1] | [2] | [3] | [4] | [5] | [6] | [7] | [8] | [10] | [12] | [17] | [13] | [14]
active: [9] 9.69 µM

N=C(N=C(N)N)N1CCOCC1
inactive: [1] | [2] | [3] | [16] | [4] | [6] | [7] | [8] | [9] | [10] | [11] | [12] | [13] | [14] | [15] | [19]

CCOc1cc(OCC)c(C(=O)CCC(=O)O)cc1OCC
inactive: [1] | [2] | [3] | [16] | [4] | [5] | [6] | [7] | [8] | [9] | [10] | [11] | [12] | [13]

Oc1ccc(O)c2c(O)cccc12
inactive: [1] | [2] | [3] | [4] | [5] | [6] | [7] | [8] | [9] | [10] | [11] | [17] | [13] | [14] | [15]

CCOC(=O)CC(C)C
inactive: [1] | [2] | [3] | [4] | [5] | [6] | [7] | [8] | [9] | [10] | [11] | [12] | [13] | [14] | [15]

CCN(CC)CCNC(C(=O)OCCC(C)C)c1ccccc1 (stereo unspecified)
inactive: [1] | [2] | [3] | [16] | [4] | [5] | [6] | [8] | [9] | [10] | [11] | [12] | [13] | [14] | [15] | [19]

CCOC(=O)C1=C(C)NC(C)=C(C(=O)OC)C1c1cccc([N+](=O)[O-])c1 (stereo unspecified)
inactive: [1] | [2] | [3] | [16] | [4] | [5] | [7] | [8] | [10] | [11] | [12] | [13] | [14] | [15] | [19]

Cn1c(=O)c2c(ncn2CC(O)CO)n(C)c1=O (stereo unspecified)
inactive: [1] | [2] | [3] | [16] | [4] | [5] | [6] | [7] | [8] | [9] | [10] | [12] | [13] | [14]

COc1ccc2[nH]c(S(=O)Cc3ncc(C)c(OC)c3C)nc2n1 (stereo unspecified)
inactive: [1] | [2] | [3] | [16] | [4] | [5] | [7] | [8] | [9] | [12] | [17] | [13] | [14]

C[C@H](CCC(=O)O)[C@H]1CC[C@H]2[C@@H]3[C@H](O)C[C@@H]4C[C@H](O)CC[C@]4(C)[C@H]3CC[C@]12C
inactive: [1] | [2] | [3] | [16] | [4] | [5] | [6] | [8] | [9] | [10] | [12] | [13] | [14] | [15] | [19]

CCN(CC)CCc1nc(-c2ccccc2)no1
inactive: [1] | [2] | [3] | [16] | [4] | [6] | [7] | [8] | [9] | [10] | [11] | [12] | [17] | [13] | [14] | [15]

CCCC(C)C
active: [17] 61.8 µM
inactive: [1] | [2] | [3] | [4] | [5] | [6] | [7] | [8] | [9] | [10] | [11] | [12] | [13] | [14] | [15] | [19]
